NS1 function inh – qHTS Assay for Inhibitors of Influenza NS1 Protein Function; Potency, µM (highest dose often 46.1 µM); 270,000 compounds, 0.4% hits; AID 2326, 2010; further: actives are rising curves; nearly all actives have a fitted effect of over 50% in size
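Compounds were scored for reversing the slow growth caused by influenza A NS1 in S. cerevisiae, measured by optical density at 600 nm. Assay medium contained 2% galactose at pH 6.0; NS1-free yeast of the same strain were the positive control.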
CHX counter – Cycloheximide Counterscreen for Small Molecule Inhibitors of Shiga Toxin | cell reporter, cycloheximide protein synthesis inhibition counterscreen | max response, % | 300,000 compounds, 12% hits | AID 2314, 2010; in the data active means max response mostly above about 13%, no sharp cut-off; inactive means mostly below about 14%; further: read at 38.3 µM for the half of the compounds with a filed dose
SARS PLP yeast – qHTS of Yeast-based Assay for SARS-CoV PLP; S. cerevisiae expressing SARS-CoV PLpro, growth rescue; Potency, µM (series often up to 32.9 µM), most hits filed as activators; AID 485353, 2010; 330,000 compounds, 0.19% hits; further: nearly all actives have a fitted effect of over 55% in size
Pf growth 48h – Primary qHTS for delayed death inhibitors of the malarial parasite plastid, 48 hour incubation | Potency, µM (doses to about 28.7 µM), actives largely listed as inhibitors | P. falciparum luciferase growth in erythrocytes, 48 h | 310,000 compounds, 5.9% hits; active means well fitted inhibition curve with a large enough effect; inconclusive means small, poorly fitted or top-dose-only effect, or another doubt; inactive means no such curve, though single readings can be large or run the other way
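First compound was added to culture medium, then infected red cells at 0.1% parasitemia and 2% hematocrit (final). After incubation at 37 C under 5% CO2, luciferase detection reagent was dispensed and light output recorded.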
Pf growth 96h – Primary qHTS for delayed death inhibitors of the malarial parasite plastid, 96 hour incubation | 320,000 compounds, 6.9% hits | P. falciparum luciferase reporter growth, 96 h | Potency, µM (titrated, usually from 28.7 µM), actives largely listed as inhibitors | AID 504834, 2011; active means well fitted inhibition curve with a large enough effect; inconclusive means small, poorly fitted or top-dose-only effect, or another doubt; inactive means no such curve, though single readings can be large or run the other way
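96 h incubation, 37 C, 5% CO2, of luciferase-reporter P. falciparum-infected RBCs (2% hematocrit, 0.05% parasitemia final) with test compounds; endpoint luminescence.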
Shiga inhibitor – A qHTS for Small Molecule Inhibitors of Shiga Toxin; 290,000 compounds, 9.2% hits; inhibition, % at 38.7 µM; AID 2315, 2010; Vero cells, Shiga toxin protein synthesis inhibition reporter; in the data active means inhibition mostly above about 28%, no sharp cut-off; inactive means mostly below about 43%
Of the large screens only hits and unclear results are named; the others gave an inactive call. Most compounds without a hit are left out; they make up all but 21% or so of the library. Unless noted, the call rests on the fitted dose curve.

Cc1nc2sccn2c(=O)c1CCN1CCC(=C(c2ccc(F)cc2)c2ccc(F)cc2)CC1	Pf growth 48h 10.4µM, Pf growth 96h 10.4µM
NC(=O)C1CCN(c2nc(-c3ccc(Br)cc3)cs2)CC1	CHX counter 19.8, Pf growth 48h inconclusive, Pf growth 96h inconclusive
O=c1[nH]c2ccccc2n1C1=CCNCC1	none
O=C(CN1CCC(C(=O)c2ccc(F)cc2)CC1)Nc1ccccc1	Pf growth 48h inconclusive, Pf growth 96h inconclusive
Cc1nc2ccccn2c(=O)c1CCN1CCC(C(=O)c2ccc(F)cc2)CC1	Pf growth 48h inconclusive, Pf growth 96h 10.7µM
Brc1ccc(-c2csc(N3CCCCCC3)n2)cc1	CHX counter 8.6
COc1ccc(C(CNC(=O)c2cccc(S(=O)(=O)N3CCOCC3)c2)N2CCCC2)cc1 (stereo not drawn)	none (no result: NS1 function inh, CHX counter, Shiga inhibitor)
FC(F)(F)c1cc(-c2ccccc2)nc(N2CCCCCC2)n1	none
O=C(CNC(=O)c1cccc(OC(F)F)c1)Nc1ccc(Cl)cc1	none
CCNC(=O)Cn1cc(C(F)(F)F)cc(Cl)c1=O	none
COc1cc(OC)c(NC(=O)c2cccc(F)c2)cc1Cl	none
c1ccc(-c2csc(N3CCCCCC3)n2)cc1	CHX counter 33.4, Shiga inhibitor active
CCOC(=O)c1[nH]c(C)c(/C(O)=C2\C(=O)C(=O)N(CCCN3CCOCC3)C2c2cccs2)c1C (stereo not drawn)	CHX counter 18.8, Pf growth 96h inconclusive
Clc1ccc(-c2csc(N3CCC(c4ccccc4)C3)n2)cc1 (stereo not drawn)	Shiga inhibitor 94.9
COc1ccc(C(NC(=O)c2cccc(F)c2)c2ccccc2)cc1 (stereo not drawn)	Pf growth 96h inconclusive
Cc1ccc2c(c1)C1CN(C)CCC1N2C(=O)Cc1cccs1 (stereo not drawn)	Pf growth 48h inconclusive, Pf growth 96h 0.928µM
c1ccc(-c2csc(Cc3nnc4n3CCCCC4)n2)cc1	none
O=C(Nc1ccc(OC(F)F)c(Cl)c1)c1cccc(OC(F)F)c1	CHX counter 42.8, Shiga inhibitor 66.6 (no result: Pf growth 48h)
Clc1ccc(-c2csc(N3CCOCC3)n2)cc1	CHX counter 47.2, Shiga inhibitor 56.4 (no result: NS1 function inh)
O=C(NCCc1ccc(Cl)cc1Cl)c1cccnc1	none
Cc1ccc(NC(=O)c2cccc(OC(F)F)c2)c(OC(F)F)c1	none
COc1cc(OC)c2c(c1)C(=O)OC2	none
c1ccc(-c2cnnc(N3CCCCC3)n2)cc1	CHX counter 32.9, Pf growth 48h inconclusive, Pf growth 96h inconclusive, Shiga inhibitor 112.3
CC1(C)CNC(=O)CC(C)(C)N1	none (no result: NS1 function inh)
CCOC(=O)c1nc(Nc2cc(Cl)ccc2OC)c2ccccc2n1	none
Cc1ccccc1C(=O)NC(NC(=O)c1ccccc1C)c1cccc([N+](=O)[O-])c1	Pf growth 96h 1.65µM
O=C(N1CCOCC1)N1CCN(c2nc(-c3ccc(F)cc3)cs2)CC1	Pf growth 96h 7.38µM
CCCC(NC(=O)COc1cc2c(c3oc(=O)cc(C)c13)CCC(C)(C)O2)C(=O)O (stereo not drawn)	Pf growth 96h inconclusive
COc1ccc(NC(=O)c2cccc(F)c2)cc1Cl	CHX counter 19.5, Shiga inhibitor 56.8 (no result: Pf growth 48h)
Brc1ccc(-c2csc(N3CCOCC3)n2)cc1	CHX counter 62.6, Pf growth 96h inconclusive, Shiga inhibitor 136.2 (no result: NS1 function inh)
O=C(Nc1nnc(-c2ccccc2F)s1)c1cccnc1	CHX counter 23.2, Shiga inhibitor 45.4 (no result: NS1 function inh)
N[C@H]1C(O)O[C@H](CO)[C@@H](O)[C@@H]1O (stereo partly drawn)	none (no result: NS1 function inh, CHX counter, SARS PLP yeast, Shiga inhibitor)
COc1cccc(C(NC(=O)c2ccccc2F)NC(=O)c2ccccc2F)c1	Pf growth 48h 13.1µM, Pf growth 96h inconclusive
COc1ccc(NC(=O)c2ccccc2F)cc1Cl	CHX counter 29.0, Shiga inhibitor 34.8 (no result: Pf growth 48h)
Clc1ccc(-c2csc(N3CCCCCC3)n2)cc1	CHX counter 21.8, Pf growth 96h inconclusive
O=C(COC(=O)/C=C/c1ccco1)Nc1cc(S(=O)(=O)N2CCOCC2)ccc1Cl	none (no result: NS1 function inh, CHX counter, Pf growth 48h, Pf growth 96h, Shiga inhibitor)
COc1ccc(NS(=O)(=O)c2nnc(NC(=O)c3ccccc3F)s2)cc1	Pf growth 96h inconclusive
COc1ccc(-c2csc(/N=C/N(C)C)n2)cc1OC	CHX counter 17.8
COc1ccccc1-c1csc(Cc2nnc3n2CCCCC3)n1	CHX counter 46.3, Shiga inhibitor 152.6
CC1(C)CC(=O)C2=C(C1)N(c1cccc(Cl)c1)C(=O)NC2(C(F)(F)F)C(F)(F)F	none
COc1ccc(-c2csc(N3CCC(c4ccccc4)C3)n2)cc1 (stereo not drawn)	NS1 function inh inconclusive
COc1ccccc1-c1csc(N2CCC(C(N)=O)CC2)n1	Pf growth 48h 11.7µM, Pf growth 96h inconclusive (no result: NS1 function inh, CHX counter, SARS PLP yeast, Shiga inhibitor)
CCCCCC(=O)Nc1cc(S(=O)(=O)N2CCOCC2)ccc1Oc1ccc(OCC)cc1	Pf growth 48h inconclusive, Pf growth 96h inconclusive (no result: NS1 function inh, CHX counter, Shiga inhibitor)
COc1ccc(-c2csc(NC(=O)C3=COCCO3)n2)cc1OC	none (no result: NS1 function inh, CHX counter, Shiga inhibitor)
COc1ccc(NC(=O)COc2ccccc2C(=O)NCC(c2ccccc2)N(C)C)cc1Cl (stereo not drawn)	Pf growth 48h inconclusive, Pf growth 96h 13.1µM
Cc1ccc2c(c1)C1CN(C)CCC1N2C(=O)Nc1ccc(Cl)cc1 (stereo not drawn)	Pf growth 48h 10.4µM, Pf growth 96h 10.4µM
Cc1nc(NC(=O)CN2CC(C)OC(C)C2)sc1C(=O)N(C)C (stereo not drawn)	Pf growth 96h inconclusive
Cc1c(Cl)cccc1NC(=O)c1cccc(OC(F)F)c1	CHX counter 36.5, Pf growth 96h inconclusive, Shiga inhibitor 93.9 (no result: Pf growth 48h)
S=C(Nc1ccc(Nc2ccccc2)cc1)NN1CCOCC1	none
CCn1ncc([N+](=O)[O-])c1C(=O)N1CCc2ccccc2C1	none
COc1ccc(NC(=O)c2ccco2)cc1NC(=O)c1ccccc1F	none
CC1CCCC(NC(=O)COC(=O)/C=C/c2ccco2)C1C (stereo not drawn)	none (no result: NS1 function inh, CHX counter, Shiga inhibitor)
O=C(Nc1ccc(-c2ccc3nncn3n2)cc1)c1ccc(Br)o1	Pf growth 48h inconclusive, Pf growth 96h inconclusive (no result: NS1 function inh)
O=[N+]([O-])c1ccc(-c2csc(N3CCCCCC3)n2)cc1	CHX counter 17.2, Pf growth 96h inconclusive
COc1ccc(-c2csc(N3CCOCC3)n2)cc1OC	CHX counter 51.3, Shiga inhibitor 74.6
O=[N+]([O-])c1ccc(N2CCN(c3nc(-c4ccc(Cl)cc4)cs3)CC2)cc1	none (no result: Pf growth 48h)
NC(=O)C1(N2CCCCC2)CCN(c2nc(-c3ccc(Br)cc3)cs2)CC1	Pf growth 96h inconclusive (no result: Pf growth 48h)
O=C(Nc1nnc(C(F)(F)F)s1)c1cccnc1	CHX counter 39.0, Shiga inhibitor 64.8 (no result: Pf growth 96h)
CCN(CC(=O)Nc1ccccc1C(F)(F)F)C(=O)CSCc1ccc(C)cc1	none (no result: NS1 function inh, CHX counter, Shiga inhibitor)
COc1ccc(OC)c2c1sc(=NC(=O)C1COc3ccccc3O1)n2C (stereo not drawn)	none
CN1CCN(c2nc(-c3ccc(Cl)s3)cs2)CC1	CHX counter 46.0, Shiga inhibitor 50.5

Screening results: PubChem, National Center for Advancing Translational Sciences (NCATS)
